About 8,800 targets were measured; listed, in parts, are those with a hit and a random draw of the rest. About 0.5% of all pairs of compound and target were hits.
Assays:
Assay in all cases: log2 fold change, soluble protein after heating vs DMSO (PISA); higher = thermal stabilisation; K562 lysate, 10 uM; active = over 0.2 and 3.5 SD of the protein, either way, in both replicates (recomputed)
[1] = compound: C1=CC=C(C=C1)[C@H](COC2=CC3=C(C=C2)NC(=O)N3)NC(=O)C4=CC=CN(C4=O)CC5=CC(=C(C=C5)F)F
Procedure, shortened: (§1)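 The values are log-two fold changes in thermal stability compared with solvent controls and come from duplicates. They were obtained by TMTpro 16plex LC-MS/MS, with channel sums equalised, on the supernatant after 21,000xg for 90 min. That supernatant came from crude K562 extract at 1 mg/mL protein treated with 10 μM compound for 30 min, heated for 3 min across 48°C-58°C, pooled and brought to 0.5% NP-40 at 4°C.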

[2] = compound: CC1=C(SC2=C1C(=N[C@H](C3=NN=C(N32)C)CC(=O)N)C4=CC=C(C=C4)Cl)C
Procedure, shortened: as §1

[3] = compound: CC1=C2C(=CC=C1)N=C(N(C2=O)C3=CC=CC=C3C)CN4C=NC5=C(N=CN=C54)N
Procedure, shortened: as §1

[4] = compound: Cc1sc2c(c1C)C(c1ccc(Cl)cc1)=N[C@@H](CC(=O)OC(C)(C)C)c1nnc(C)n1-2
Procedure, shortened: as §1

[5] = compound: c1ccc([C@@H]2C[C@H]2NC2CCNCC2)cc1
Procedure, shortened: as §1

Measured: log2 fold change

ERLIN1 (UniProt O75477)
Chain of UniProt O75477 (O75477 whole entry, looked up): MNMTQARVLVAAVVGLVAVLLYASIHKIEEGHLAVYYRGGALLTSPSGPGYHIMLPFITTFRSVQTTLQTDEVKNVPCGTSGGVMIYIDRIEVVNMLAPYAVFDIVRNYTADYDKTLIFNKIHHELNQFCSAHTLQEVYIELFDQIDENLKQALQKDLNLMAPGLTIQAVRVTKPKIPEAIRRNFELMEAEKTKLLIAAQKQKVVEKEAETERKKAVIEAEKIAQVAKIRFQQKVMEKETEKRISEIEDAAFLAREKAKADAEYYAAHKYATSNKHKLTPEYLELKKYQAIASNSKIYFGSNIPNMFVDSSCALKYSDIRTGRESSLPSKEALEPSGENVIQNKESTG
inactive: [1] -0.03 | [2] 0.039 | [3] 0.02 | [4] 0.029 | [5] -0.033

FOXK1 (UniProt P85037)
Chain of UniProt P85037 (P85037 whole entry, looked up): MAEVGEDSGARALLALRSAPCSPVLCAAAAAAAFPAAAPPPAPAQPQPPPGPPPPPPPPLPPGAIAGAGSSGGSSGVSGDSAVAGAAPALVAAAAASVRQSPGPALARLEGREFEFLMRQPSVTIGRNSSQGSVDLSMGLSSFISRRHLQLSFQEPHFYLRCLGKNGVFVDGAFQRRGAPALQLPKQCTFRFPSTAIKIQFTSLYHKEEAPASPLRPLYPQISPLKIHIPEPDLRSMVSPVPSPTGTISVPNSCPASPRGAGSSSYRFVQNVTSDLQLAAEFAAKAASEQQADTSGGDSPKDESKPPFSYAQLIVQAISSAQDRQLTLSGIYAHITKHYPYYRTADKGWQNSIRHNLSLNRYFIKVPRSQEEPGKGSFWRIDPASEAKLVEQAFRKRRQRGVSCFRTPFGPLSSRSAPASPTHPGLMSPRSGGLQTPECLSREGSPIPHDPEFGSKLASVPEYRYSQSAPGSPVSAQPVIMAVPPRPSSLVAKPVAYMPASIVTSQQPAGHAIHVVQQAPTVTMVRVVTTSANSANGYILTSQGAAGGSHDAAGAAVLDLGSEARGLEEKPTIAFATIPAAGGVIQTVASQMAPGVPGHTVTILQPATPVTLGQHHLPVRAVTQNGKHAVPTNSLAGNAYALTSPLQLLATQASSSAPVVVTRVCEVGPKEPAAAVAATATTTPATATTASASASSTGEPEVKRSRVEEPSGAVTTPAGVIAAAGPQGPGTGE
inactive: [1] 0.022 | [2] 0.017 | [3] -0.001 | [4] 0.032 | [5] -0.009

EMC7 (UniProt Q9NPA0)
Chain of UniProt Q9NPA0 (Q9NPA0 whole entry, looked up): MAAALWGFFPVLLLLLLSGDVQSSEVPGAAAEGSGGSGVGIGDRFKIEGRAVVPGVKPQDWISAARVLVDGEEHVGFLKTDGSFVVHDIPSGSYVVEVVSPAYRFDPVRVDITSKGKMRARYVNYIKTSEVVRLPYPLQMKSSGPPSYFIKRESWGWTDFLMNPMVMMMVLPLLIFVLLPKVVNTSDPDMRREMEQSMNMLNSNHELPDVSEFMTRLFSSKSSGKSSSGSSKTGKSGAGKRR
inactive: [1] 0.01 | [2] 0.02 | [3] 0.024 | [4] 0.005 | [5] -0.141

EPB41, A0A2R8Y783
inactive: [1] -0.056 | [2] -0.031 | [3] 0.142 | [4] -0.131 | [5] 0.033

DVL2 (UniProt O14641)
Chain of UniProt O14641 (O14641 whole entry, looked up): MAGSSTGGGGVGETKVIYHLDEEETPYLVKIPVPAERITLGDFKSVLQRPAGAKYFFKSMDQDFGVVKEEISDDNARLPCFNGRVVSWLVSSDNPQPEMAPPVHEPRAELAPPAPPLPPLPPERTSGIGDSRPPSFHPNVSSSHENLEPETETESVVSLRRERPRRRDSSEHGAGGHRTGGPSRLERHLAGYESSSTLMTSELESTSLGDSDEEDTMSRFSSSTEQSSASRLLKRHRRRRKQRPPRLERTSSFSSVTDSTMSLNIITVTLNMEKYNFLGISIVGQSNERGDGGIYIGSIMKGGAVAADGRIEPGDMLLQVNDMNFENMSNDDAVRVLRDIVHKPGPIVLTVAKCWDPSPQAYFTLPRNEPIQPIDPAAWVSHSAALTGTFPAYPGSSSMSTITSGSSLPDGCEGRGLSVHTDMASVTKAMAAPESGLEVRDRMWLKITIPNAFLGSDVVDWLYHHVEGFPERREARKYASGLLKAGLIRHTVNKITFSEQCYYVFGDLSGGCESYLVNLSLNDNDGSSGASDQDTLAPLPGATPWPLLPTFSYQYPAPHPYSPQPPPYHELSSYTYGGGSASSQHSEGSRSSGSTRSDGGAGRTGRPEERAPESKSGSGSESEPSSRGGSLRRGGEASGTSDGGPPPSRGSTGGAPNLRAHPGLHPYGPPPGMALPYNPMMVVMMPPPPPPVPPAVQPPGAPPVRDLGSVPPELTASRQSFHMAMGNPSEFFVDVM
inactive: [1] -0.012 | [2] -0.01 | [3] 0.032 | [4] 0.098 | [5] -0.017

EPB41 (UniProt P11171)
Chain of UniProt P11171 (P11171 whole entry, looked up): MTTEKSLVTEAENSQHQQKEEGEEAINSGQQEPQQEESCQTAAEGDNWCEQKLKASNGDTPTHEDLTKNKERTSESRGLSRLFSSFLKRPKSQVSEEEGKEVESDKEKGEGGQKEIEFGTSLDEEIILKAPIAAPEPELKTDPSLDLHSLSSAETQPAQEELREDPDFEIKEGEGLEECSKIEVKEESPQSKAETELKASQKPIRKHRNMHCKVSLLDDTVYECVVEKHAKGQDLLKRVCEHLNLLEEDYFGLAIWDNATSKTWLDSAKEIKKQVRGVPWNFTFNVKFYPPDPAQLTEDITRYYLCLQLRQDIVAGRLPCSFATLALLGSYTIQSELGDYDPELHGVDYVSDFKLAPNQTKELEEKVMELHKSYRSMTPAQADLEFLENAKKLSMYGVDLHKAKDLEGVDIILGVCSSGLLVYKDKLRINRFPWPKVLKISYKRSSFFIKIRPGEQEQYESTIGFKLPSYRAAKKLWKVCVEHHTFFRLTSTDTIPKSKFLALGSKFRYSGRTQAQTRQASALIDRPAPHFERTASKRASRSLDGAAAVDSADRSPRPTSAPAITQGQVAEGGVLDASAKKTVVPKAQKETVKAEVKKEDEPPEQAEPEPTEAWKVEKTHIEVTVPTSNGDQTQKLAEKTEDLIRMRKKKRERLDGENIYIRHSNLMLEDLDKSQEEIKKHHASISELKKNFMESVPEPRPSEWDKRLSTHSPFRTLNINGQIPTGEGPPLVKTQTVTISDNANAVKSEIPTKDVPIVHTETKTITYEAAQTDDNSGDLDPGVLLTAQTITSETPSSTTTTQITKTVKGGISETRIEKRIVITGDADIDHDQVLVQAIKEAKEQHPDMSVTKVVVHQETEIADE
inactive: [1] -0.004 | [2] -0.021 | [3] -0.023 | [4] 0.027 | [5] 0.032

FAU (UniProt E9PR30)
inactive: [1] 0.001 | [2] 0.06 | [3] -0.008 | [4] 0.018 | [5] 0.135

DYRK1A (UniProt Q13627)
inactive: [1] -0.019 | [2] 0.003 | [3] -0.014 | [4] 0.019 | [5] 0.031

GALNT2 (UniProt Q10471)
Chain of UniProt Q10471 (Q10471 whole entry, looked up): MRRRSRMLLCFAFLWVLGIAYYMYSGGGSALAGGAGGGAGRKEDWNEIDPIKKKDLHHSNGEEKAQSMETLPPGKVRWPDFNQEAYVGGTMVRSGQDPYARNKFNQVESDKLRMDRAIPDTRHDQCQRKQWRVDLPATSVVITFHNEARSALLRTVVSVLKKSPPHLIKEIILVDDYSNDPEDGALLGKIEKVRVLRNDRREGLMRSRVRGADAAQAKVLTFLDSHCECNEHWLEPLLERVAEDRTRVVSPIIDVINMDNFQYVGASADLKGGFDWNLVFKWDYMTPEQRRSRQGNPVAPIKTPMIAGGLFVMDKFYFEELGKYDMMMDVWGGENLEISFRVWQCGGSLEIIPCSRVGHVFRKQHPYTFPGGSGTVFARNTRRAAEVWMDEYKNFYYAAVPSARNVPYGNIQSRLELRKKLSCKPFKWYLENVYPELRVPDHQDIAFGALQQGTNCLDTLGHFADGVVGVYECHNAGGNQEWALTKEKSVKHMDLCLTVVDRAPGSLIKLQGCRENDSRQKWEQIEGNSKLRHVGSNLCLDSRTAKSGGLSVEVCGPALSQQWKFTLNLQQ
inactive: [1] 0.018 | [2] -0.009 | [3] 0.021 | [4] 0.004 | [5] -0.021
